Assay results reported in PubChem BioAssay (EPA / NIEHS).
Where “and” joins values, the source holds several entries; their conditions need not be identical. Equal entries are not always repeated. Results filed as inconclusive are left out. Calls of active or inactive are those of the source. The calls were made as follows, unless noted: active = hit-call score of the fitted dose curve at least 0.9, where 1 is the maximum; inactive = score below 0.9.

Assays:
[1] = CCTE_Mundy_HCI_Cortical_Synap_Neur_Matur_SynapseCount: CCTE's Synaptogenesis and Neurite Maturation Assay in rat cortical cells for Synapse Count, Mundy Lab (AID 2284218)
Summary of the method: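 Primary rat cortical culture; AraC DIV 5 to arrest glia; compound + media change DIV 7; terminated DIV 12. PFA/Hoechst fix, anti-MAP2 + anti-synaptophysin immunostain; HCI synapse count/neuron; DMSO = baseline.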

[2] = CCTE_Mundy_HCI_Cortical_Synap_Neur_Matur_NeuriteCount: CCTE's Synaptogenesis and Neurite Maturation Assay in rat cortical cells for Neurite Count, Mundy Lab (AID 2284222);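 as to outcome: exposure from day 7 to day 12 in vitro with readout at day 12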
Summary of the method: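 Primary rat cortical cells were plated, treated with AraC at DIV 5, then exposed to chemicals from DIV 7 through DIV 12. After fixation and immunostaining for MAP2 and synaptophysin, imaging quantified neurites, with DMSO as the negative control.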

[3] = CCTE_Mundy_HCI_Cortical_Synap_Neur_Matur_CellBodySpotCount: CCTE's Synaptogenesis and Neurite Maturation Assay in rat cortical cells for Cell Body Spot Count, Mundy Lab (AID 2284223)
Summary of the method: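 Chemicals were applied to AraC-treated rat primary cortical cells at DIV 7 and measured at DIV 12. Fixed cells were labelled for MAP2, synaptophysin and nuclei, and high-content imaging gave cell body synaptophysin spot counts per neuron relative to DMSO.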

[4] = CCTE_Mundy_HCI_hNP1_Pro_ResponderAvgInten: CCTE's Proliferation Assay in human neuroprogenitor cells, Mundy Lab (AID 2284224; active = hit-call score of the fitted dose curve at least 0.9, where 1 is the maximum;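 also: human neural progenitor cells hNP1 derived from WA09 embryonic stem cells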)
Summary of the method: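 Human neuroprogenitors (hNP1, WA09 lineage) receive test chemical after 40 to 44 hours of attachment. A four-hour BrdU pulse begins twenty hours later, followed by fixation and high content imaging; signal is referenced to DMSO controls.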

[5] = CCTE_Mundy_HCI_hN2_NOG_NeuriteCount: CCTE's Neurite Outgrowth Assay in human hN2 cells for Neurite Count, Mundy Lab (AID 2284219; active = hit-call score of the fitted dose curve at least 0.9, where 1 is the maximum)
Procedure: CCTE_Mundy_HCI_hN2_NOG is a multiplexed, cell-based-readout assay that uses immature neurons derived from hNP1 neuroprogenitor cells with measurements taken at 50.33 hours after chemical dosing in a microplate: 96-well plate.CCTE_Mundy_HCI_hN2_NOG_NeuriteCount is one of four components of the CCTE_Mundy_HCI_hN2_NOG assay. It measures neurite outgrowth related to number of neurites using High Content Imaging of fluorescently labelled markers.[…] Using a type of morphology reporter, loss -of-signal activity can be used to understand developmental effects.
Exposure starts 2 hours post-plating by adding 10 ul of the working solution to 90 ul of media in the wells for a 1/10 dilution. Forty-eight hours after chemical treatment cells are fixed by direct addition of 100 ul of warm (37C) Dulbecco's phosphate buffered saline (DPBS) fixative solution containing 8% paraformaldehyde, 8% sucrose, and 0.1% of 3 mg/ml Hoechst 33342 into each well. Primary antibodies are prepared by dilution in Immunocytochemical Staining Buffer (ISB), 10X Dulbecco's PBS, 0.1% Saponin, 5% Bovine Serum Albumin, 0.5% NaN3 (Sodium Azide) and betaIII-tubulin (rabbit anti-betaIII-tubulin, 1:800) followed by Alexa Fluor-488 secondary (1:500) to label neuronal cell bodies and neurites. A Cellomics ArrayScan VTi HCS Reader is used for automated image acquisition and analysis of neurite outgrowth.

[6] = CCTE_Mundy_HCI_hN2_NOG_NeuriteLength: CCTE's Neurite Outgrowth Assay in human hN2 cells for Neurite Length, Mundy Lab (AID 2284220; active = hit-call score of the fitted dose curve at least 0.9, where 1 is the maximum)
Summary of the method: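 Using βIII-tubulin immunofluorescence and Hoechst nuclear counterstain, this component quantifies neurite length in hNP1-derived neurons.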

[7] = CCTE_Mundy_HCI_hN2_NOG_NeuronCount: CCTE's Neurite Outgrowth Assay in human hN2 cells for Neuron Count, Mundy Lab (AID 2284221; active = hit-call score of the fitted dose curve at least 0.9, where 1 is the maximum)
Summary of the method: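 Read-out is the number of betaIII-tubulin-positive neurons imaged by automated high-content analysis, with DMSO as negative control.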

[8] = BSK_BT_PBMCCytotoxicity: PBMC Cytotoxicity Assessment in the BioMAP Diversity Plus: BT Assay (AID 2284225); details: primary human B cells with PBMC;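 also: PBMC viability measured by Alamar Blue dye reduction fluorescence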
Summary of the method: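 PBMC (75,000/well) pretreated with compound 1 h, then activated with SEB and TSST-1 (20 ng/mL each final), incubated 90 h; Alamar Blue added 6 h, fluorescence read at 546/580 nm. Fitted relative to DMSO.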

[9] = read-out: Secreted IgG (sIgG), gene 3500; experiment: BSK_BT_sIgG: BioMAP Diversity Plus: BT Assay for Secreted IgG (sIgG) Biomarker Activity (AID 2284226); details: primary human B cells with PBMC
Summary of the method: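 Read-out: ELISA for secreted IgG after 24 h of chemical exposure in a B cell plus PBMC co-culture. Values reflect upward-direction fitting against DMSO negative controls.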

[10] = BSK_BT_Bcell_Proliferation: Viability Assessment in the BioMAP Diversity Plus: BT Assay for B cell Proliferation (AID 2284227); details: primary human B cells with PBMC
Summary of the method: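 Read-out is absorbance at 560 nm from sulforhodamine B staining of total protein, reflecting relative cell numbers in a human B cell and PBMC co-culture after 72 h of chemical exposure. Values were referenced to DMSO.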

SMILES: CCCCOC(=O)c1ccccc1C(=O)OCc1ccccc1
- outcome [1]: inactive
- outcome [2]: inactive
- outcome [3]: inactive
- outcome [4]: inactive

SMILES: Nc1cc(Cl)cc(C(=O)O)c1Cl
- outcome [1]: inactive
- outcome [5]: inactive
- outcome [6]: inactive
- outcome [7]: inactive
- outcome [2]: inactive
- outcome [3]: inactive

SMILES: CN(C)[C@@H]1C(=O)C(C(N)=O)=C(O)[C@@]2(O)C(=O)C3=C(O)c4c(O)cccc4[C@@](C)(O)[C@H]3C[C@@H]12
- outcome [1]: inactive
- outcome [2]: inactive
- outcome [3]: inactive

SMILES: COC(=O)Nc1nc2ccccc2[nH]1
- outcome [1]: inactive
- outcome [2]: inactive
- outcome [3]: inactive
- outcome [4]: inactive

SMILES: ClC1=C(Cl)C2(Cl)C3C(Cl)C=CC3C1(Cl)C2(Cl)Cl (stereo not given)
- AC50 [1]: 10.6 µM (active)
- AC50 [5]: 5 µM (active)
- AC50 [6]: 4.18 µM (active)
- AC50 [7]: 2.86 µM (active)
- AC50 [2]: 14.9 µM (active)
- AC50 [3]: 12.4 µM (active)
- AC50 [4]: 13.4 µM (active)

SMILES: CCC[CH2][Sn]([Cl])([CH2]CCC)[CH2]CCC
- AC50 [1]: 0.0569 µM (active)
- outcome [2]: inactive
- AC50 [3]: 0.102 µM (active)
- AC50 [4]: 0.188 µM (active)

SMILES: CC(C)COC(=O)c1ccccc1C(=O)OCC(C)C
- AC50 [1]: 79.6 µM (active)
- AC50 [2]: 88.7 µM (active)
- AC50 [3]: 83.8 µM (active)
- outcome [4]: inactive

SMILES: COP(=S)(OC)SCN1C(=O)c2ccccc2C1=O
- outcome [1]: inactive
- AC50 [5]: 33.5 µM (active)
- AC50 [6]: 31.1 µM (active)
- AC50 [7]: 23.1 µM (active)
- outcome [2]: inactive
- outcome [3]: inactive
- outcome [4]: inactive

SMILES: [O-][Cl+]O
- outcome [1]: inactive
- outcome [2]: inactive
- outcome [3]: inactive

SMILES: CC(C)(C)C(O)(CCc1ccc(Cl)cc1)Cn1cncn1 (stereo not given)
- outcome [1]: inactive
- outcome [6]: inactive
- outcome [2]: inactive
- outcome [3]: inactive
- outcome [4]: inactive

SMILES: OCCOCCO
- outcome [1]: inactive
- outcome [5]: inactive
- outcome [6]: inactive
- outcome [7]: inactive
- outcome [2]: inactive
- outcome [3]: inactive
- outcome [4]: inactive

SMILES: CNC(=O)Oc1cccc2c1OC(C)(C)C2
- outcome [1]: inactive
- outcome [2]: inactive
- outcome [3]: inactive

SMILES: CCNS(=O)(=O)C(F)(F)C(F)(F)C(F)(F)C(F)(F)C(F)(F)C(F)(F)C(F)(F)C(F)(F)F
- outcome [8]: inactive
- AC50 [9]: 22.5 µM (active) and 30 µM (active)
- outcome [10]: inactive
